Compound activity as filed in PubChem.
In the library only some 5.7% were active in any assay of this set; here they are far more common.
ClpP mod = qHTS Assay for Activators of ClpP. 340,000 tested, 1.9% active. Potency, µM (series often up to 57.5 µM), inactives show at the highest dose activity change, negative = active. purified B. subtilis ClpP, FRET peptide cleavage, 20 min. ATP-dependent Clp protease proteolytic subunit (Bacillus subtilis (strain 168)), P80244; active means well fitted falling curve with a large enough effect; inconclusive means small, poorly fitted or top-dose-only effect; inactive means no such curve, though single readings can be large or run the other way; further: potency means the concentration at half of the fitted maximal effect; the source files actives as falling curves though it sought activators and does not explain the sign; nearly all actives have a fitted effect of over 65% in size
Target sequence (P80244 whole entry, looked up): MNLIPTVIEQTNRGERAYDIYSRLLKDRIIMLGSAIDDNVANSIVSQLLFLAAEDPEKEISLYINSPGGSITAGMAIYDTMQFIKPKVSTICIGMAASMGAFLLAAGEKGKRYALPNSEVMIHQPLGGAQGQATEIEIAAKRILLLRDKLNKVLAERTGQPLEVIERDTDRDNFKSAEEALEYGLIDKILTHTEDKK
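Buffer: 100 mM Tris/HCl pH8, 100 mM KCl, 0.05% low protease BSA, 2.5% glycerol, 0.01% Tween-20. ClpP 10 microg/mL final; 20 min RT; delta FRET normalized to ADEP and DMSO controls.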
DRD3 antagonist = antagonists of human D3 dopamine receptor; P35462; D3R cells, DiscoveRx beta-arrestin luminescence, antagonist mode; hits give low values; max response, negative = inhibition, %; 360,000 tested, 2.5% active; AID 652054; in the data active means max response below about -50%; inconclusive means no clear call, values can overlap the other calls; further: on the % scale 0 is the no-effect control and ±100 the full control effect
Target sequence (P35462 whole entry, looked up): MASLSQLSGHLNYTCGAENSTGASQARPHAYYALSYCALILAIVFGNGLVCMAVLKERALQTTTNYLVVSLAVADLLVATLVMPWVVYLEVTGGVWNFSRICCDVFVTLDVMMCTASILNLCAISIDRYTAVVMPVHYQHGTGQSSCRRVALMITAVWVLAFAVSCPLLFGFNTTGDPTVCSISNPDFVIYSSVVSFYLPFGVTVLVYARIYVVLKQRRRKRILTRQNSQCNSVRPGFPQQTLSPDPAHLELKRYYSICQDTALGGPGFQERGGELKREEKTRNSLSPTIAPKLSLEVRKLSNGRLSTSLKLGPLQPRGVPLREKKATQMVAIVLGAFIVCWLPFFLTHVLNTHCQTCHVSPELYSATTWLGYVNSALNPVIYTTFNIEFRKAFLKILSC
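Cells plated overnight at 1500 cells/well, then exposed to library compounds with dopamine controls for 90 minutes at 37 degrees C. DiscoveRx reagent added for 30–60 minutes at room temperature; luminescence read, quantitative HTS format.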
DRD3 agonist = agonists of human D3 dopamine receptor. P35462. D3R DiscoveRx beta-arrestin cells, luminescence, 90 min. max activation, %. 410,000 tested, 0.58% active; in the data active means max activation above about 30%; further: 0% is about no effect
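Agonist-mode cell screen: cells plated at 1500/well and incubated overnight at 37 °C, then exposed to library compounds for 90 min at 37 °C. Detection reagent was added for 30–60 min at room temperature, and luminescence was read.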
GLP-1R agonist = activates the human GLP-1 receptor. HEK293 GLP-1R CRE-luciferase, luminescence, 4-6 h; cells express a hypersensitive GLP-1R form. Potency, µM (doses to about 45.6 µM), for the others: at the top dose activation, usual class: activators. 380,000 tested, 0.007% active. AID 624172; further: potency means the concentration at half of the fitted maximal effect; % of control where 0% means no effect
GLP-1R inv ag = GLP-1 receptor (human) inverse agonism. HEK293 GLP-1R CRE-luciferase, luminescence, 24 h; GLP-1R form is constitutively active. Potency, µM (doses to about 38.3 µM), inactives show at the highest dose activity change, negative = inhibition, most hits filed as inhibitors. 410,000 tested, 1.6% active; further: potency means the concentration at half of the fitted maximal effect; on the % scale 0 is the no-effect control and ±100 the full control effect; nearly all actives have a fitted effect of over 55% in size
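Using stably transfected HEK293 (constitutively active GLP-1R, cAMP-luciferase reporter), compounds were incubated 24 hr and luciferase measured by luminescence.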
GLP1R cytotox = cytotoxicity in counter-screen for GLP-1R inverse agonists | HEK293 cAMP-luciferase reporter cells, luminescence, 24 h | Potency, µM (highest dose often 38.3 µM), for the others: top-dose activity change, negative = inhibition, actives largely listed as inhibitors | 410,000 tested, 0.13% active | AID 624418;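 further: loss of luciferase light is scored as toxicity; potency means the concentration at half of the fitted maximal effect; on the % scale 0 is the no-effect control and ±100 the full control effect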
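Here, cytotoxicity is scored as loss of luminescence. The MLSMR collection was tested on cells seeded in medium containing 10% Nu serum, with a 24 hr compound exposure preceded by 12 hours of culture.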
The depositor's hits bear a star; ? = inconclusive; · = not tested or not shown; [ ] = remark or other dose. Unless noted, the call rests on the fitted dose curve; in most records, active means well fitted curve in the direction sought with a large enough effect; inconclusive means small, poorly fitted or top-dose-only effect, or another doubt; inactive means no such curve, though single readings can be large; an effect the other way counts as inactive or inconclusive.

SMILES	ClpP mod	DRD3 antagonist	DRD3 agonist	GLP-1R agonist	GLP-1R inv ag	GLP1R cytotox
Cc1ccc(CNC(=O)[C@]2(C)CCC[C@@]3(C)C4CC[C@@]5(C)C[C@]4(CCC32)CC5=O)cc1 (stereo not given in full)	1.5%	33.3	18.6	7.0%	?	-25.6%
Clc1ncc(CN2CCN(c3ccccc3)CC2)s1	-0.3%	-12.2	39.2*	-1.6%	9.5%	0.5%
Cc1cc(SCC(=O)NCc2ccc(Cl)cc2)nc(=O)[nH]1	-3.6%	·	-1.1	2.4%	11.5%	2.8%
O=C(O)c1cc([N+](=O)[O-])ccc1NCc1cccnc1	-1.9%	0.0	0.7	0.7%	6.0%	0.0%
Cc1cc2cc(C(=O)N3CCc4c([nH]c5ccccc45)C3c3ccccn3)ccc2o1 (stereo not given)	-2.5%	-1.9	0.6	8.6%	?	-6.2%
COc1ccc(C(=O)C2CCN(CC(=O)NCc3ccccc3)CC2)cc1	-2.3%	-51.6*	-27.9	7.8%	-21.0%	8.8%
O=C(Nc1ccc2oc(-c3ccc4ccccc4c3)nc2c1)c1cc(Cl)ccc1Cl	4.3%	·	-2.6	·	5.3%	0.1%
Cc1ccc(CN2C(=O)C(C)Nc3ncnc(N4CCN(c5ccccn5)CC4)c32)cc1 (stereo not given)	-20.8%	-131.8*	-53.9	-3.3%	?	3.8%
c1ccc2c(c1)nc1n2CCN1CCN1CCCC1	-6.1%	-111.6*	-35.9	-1.0%	4.4%	0.5%
Cc1ccc(/C=C/S(=O)(=O)NCC(=O)OCC(=O)Nc2ccc(C(N)=O)cc2)cc1	0.7%	15.8	1.5	-23.3%	5.7%	11.7%
CC(C)(C)C1CCC(OCC(O)CN2CCN(c3ccccn3)CC2)CC1 (stereo not given)	-1.8%	-3.9	65.2*	18.5%	?	?
COc1cc2[nH]c(=O)n(CCC(=O)N3CCc4ccccc4C3)c(=O)c2cc1OC	28.2µM*	0.6	4.6	0.0%	0.5%	-9.0%
c1ccc(-c2ccccc2OCCCN2CCCCC2)cc1	-1.7%	0.0	-4.3	-3.6%	?	-12.5%
Clc1cccc(OCCN2CCOCC2)c1	-7.7%	-66.2*	3.6	7.1%	-2.6%	8.6%
CC(NC(CCc1ccccc1)C(=O)O)C(=O)N1CCCC1C(=O)O (stereo not given)	·	·	·	-0.5%	·	·
CCOc1ccc(NC(=O)Cn2c(=O)n(CCCCCC(=O)NCc3ccccc3)c(=O)c3sccc32)cc1	1.2%	·	-2.8	·	3.1%	-0.3%
COC(=O)[C@@]1(Sc2ccc(C)cc2)CC(=O)N(C(=O)CCc2ccccc2)[C@@H]1c1ccccc1	0.7%	10.0	6.1	-3.2%	?	4.6%
COCCCN1C(=O)C(CC(=O)NCCCN(C)C)CC(C(=O)N2CCOCC2)=C1C (stereo not given)	-0.4%	1.0	95.3*	-1.1%	21.4%	3.1%
CN(C)c1nccc(N(Cc2ccccc2)Cc2ccccc2)c1C#N	?	-28.4	-21.8	-1.3%	11.2µM*	46.3%
O=C(/C=C\Nc1ccccn1)c1ccccc1	-4.5%	-20.3	-13.8	-36.1%	?	2.8%
COc1cc(-c2cnc3c(NC=O)cc(-c4ccccc4Cl)cn23)cc(OC)c1OC	-10.7%	0.0	-6.8	?	?	-24.3%
Cc1ccccc1Cn1ccc(NC(=O)c2nn(C)cc2[N+](=O)[O-])n1	28.2µM*	-1.7	3.1	0.8%	84.8%	-9.1%
COc1ccc(NC(=S)NCCSc2ccc(C)cc2)c(OC)c1	1.3%	14.2	8.1	2.6%	10µM*	?
COc1cccc(-c2nn(-c3ccccc3)cc2C(=O)Nc2nccs2)c1	-1.1%	32.9	2.9	-9.6%	7.08µM*	-26.5%
C/C(=N\NC(=O)c1c(Cl)c(C)nn1C)c1cccc(NC(=O)COc2ccccc2)c1	145.5%	3.9	-3.7	2.3%	1.1%	5.7%
SMILES	ClpP mod	DRD3 antagonist	DRD3 agonist	GLP-1R agonist	GLP-1R inv ag	GLP1R cytotox
COc1ccc(NC(=O)C23CC4CC(C2)CC(c2ccccc2)(C4)C3)c(OC)c1	-0.8%	4.6	32.3*	4.4%	?	26.2%
Cc1ccc(C(=O)NC(C)CCc2ccccc2)cc1S(=O)(=O)N1CCOCC1 (stereo not given)	28.2µM*	-22.8	-1.3	-10.6%	-15.8%	-9.2%
O=C(CC[C@H]1O[C@@H](n2cnc3c(NC(=O)c4ccccc4)ncnc32)[C@H](O)[C@@H]1O)NCCCN1CCCC1=O	-0.3%	22.5	10.2	14.7%	16.8%	0.7%
CCC(=O)Nc1cccc(-c2nnc(SCC(=O)c3ccccc3)n2C)c1	-5.5%	-52.4*	-8.3	-6.1%	11.9%	0.4%
O=C1c2ccccc2C(=O)N1Nc1ccc([N+](=O)[O-])cc1[N+](=O)[O-]	1.1%	-75.3*	-25.2	-3.4%	1.2%	-9.2%
CO/N=C(\C(=O)N[C@@H]1C(=O)N2C(C(=O)OCOC(=O)C(C)(C)C)=C(C)CS[C@H]12)c1csc(N)n1	·	·	·	-5.0%	·	·
CC1=C(C(=O)N(C(C)C)C(C)C)CC(CC(=O)NCc2cccs2)C(=O)N1CCCN1CCCC1=O (stereo not given)	-3.2%	10.0	8.8	14.9%	18.8%	-8.0%
O=C(NNC(=S)Nc1ccccc1)c1cc(-c2cccnc2)nc2ccccc12	-5.8%	-9.0	-3.9	1.8%	?	-23.8%[7.66 µM]
COc1ccc(-n2c(CCC(=O)O)ccc2-c2ccccc2)c(OC)c1	-11.5%	·	-5.8	·	?	0.4%
Cc1ccc(S(=O)(=O)N2C[C@H]3C(=O)C[C@@H](c4ccccc4F)N(S(=O)(=O)c4ccc(C)cc4)[C@H]3C[C@H]2c2ccccc2F)cc1	-4.4%	-19.4	-0.3	-2.4%	?	5.7%
CCC1CCCCN1S(=O)(=O)c1cc(C(=O)Nc2ccc(C)c(F)c2)ccc1F (stereo not given)	-8.5%	·	-3.0	·	10µM*	-7.8%
CCOc1ccccc1NC(=O)c1ccc2c(Cl)c3c(nc2c1)CCCC3	-7.3%	·	9.9	-1.7%	-3.8%	4.8%
CCCCN(C/C=C/c1ccccc1OC)Cc1ccccc1	-27.7%	?	-14.9	-2.3%	?	?
O=C1C=C(NC2CC2)C2(CCCCC2)O1	12.6µM*	0.0	1.9	-14.3%	-0.8%	0.0%
COc1ccc(OC)c(NC(=O)c2c(NC(=O)CNCc3ccco3)sc3c2CCC3)c1	15.8µM*	47.1	2.6	-7.7%	-1.2%	-9.7%
Cc1cc(C)c2cc(CN(CCN(C)C)C(=O)Nc3ccccc3Cl)c(=O)[nH]c2c1	-29.8%	23.5	-0.6	-2.4%	10µM*	-5.5%
COc1ccc(S(=O)(=O)c2cc(NS(=O)(=O)c3ccc(Cl)cc3)c(C)c(C)c2O)cc1	-0.8%	·	0.2	-3.1%	?	0.8%
